Data from PubChem BioAssay (NCATS).
Values without a mark were called inactive. Inconclusive results are not listed. Entries that show only a call come without a potency. Activity calls are given as the source filed them. The call rests on the fitted dose curve; in most records, active means well fitted curve in the direction sought with a large enough effect; inconclusive means small, poorly fitted or top-dose-only effect, or another doubt; inactive means no such curve, though single readings can be large; an effect the other way counts as inactive or inconclusive.

Key:
[1] = target: Glutathione peroxidase 1 (Homo sapiens) (UniProt P07203); test: Primary qHTS Assay for Inhibitors of Recombinant Selenoprotein Glutathione Peroxidase 1 (GPX1) (AID 1845191); further: nearly all actives have a fitted effect of over 65% in size; further: potency means the concentration at half of the fitted maximal effect
Procedure, shortened: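 10 nM GPX1 + cpd, 30 min RT; start w/ 1 mM GSH, 0.5 mM cumene hydroperoxide, 0.5 mM NADPH, 100 nM GR, 0.01% BSA; buffer 50 mM Tris-HCl pH 7.5, 2 mM EDTA, 150 mM NaCl; Fl 340/450, 0 & 15 min.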

[2] = target: Phospholipid hydroperoxide glutathione peroxidase GPX4 (Homo sapiens) (UniProt P36969); test: Primary qHTS Assay for Inhibitors of Recombinant Selenoprotein Glutathione Peroxidase 4 (GPX4) (AID 1845192); further: nearly all actives have a fitted effect of over 65% in size; further: potency means the concentration at half of the fitted maximal effect; on activity change, negative = inhibition: series mostly up to about 50 µM
Procedure, shortened: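 NADPH consumption, followed by fluorescence at 340/450 nm between 0 and 15 min, reports GPX4 activity via coupled glutathione reductase (100 nM). Enzyme 200 nM was pre-exposed to compound 30 min; 0.5 mM cumene hydroperoxide and 1 mM GSH served as substrates.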

[3] = target: Luciferin 4-monooxygenase (Photinus pyralis) (UniProt P08659); test: Primary firefly luciferase (FLuc) qHTS assay for identification of artifact compounds. (AID 1845220); further: nearly all actives have a fitted effect of over 60% in size; on activity change, negative = inhibition: series mostly up to about 54 µM
Procedure, shortened: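 Compounds sat 15 min at room temperature with 10 uM luciferin and 10 uM ATP (pH 7.6 Tris acetate). Firefly luciferase (10 nM final) was then added, and luminescence was read 5 min later. Data normalized to no-enzyme and DMSO controls were Hill-fitted.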

[4] = Primary fluorescence-based thiol-reactive (MSTI) qHTS assay for identification of artifact compounds. (AID 1845221);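 further: series mostly up to about 54 µM; thiol-reactive compounds lower the probe fluorescence signal; nearly all actives have a fitted effect of over 65% in size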
Procedure, shortened: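 Probe: MSTI 4 uM, PBS pH 7.4, 2% DMSO. Incubation 1 h, RT, light-protected. Readout fluorescence 525/598 nm.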

[5] = test system: Nanoluciferase (engineered Oplophorus gracilirostris luciferase); test: Primary Nanoluciferase (NLuc) qHTS assay for identification of artifact compounds. (AID 1845222); further: series mostly up to about 54 µM
Procedure, shortened: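 Luminescence from secreted NLuc (filtered, 1:55-diluted S16 cell medium) read 5 min after Nano-Glo substrate; compounds preincubated 15 min, RT. Hill fits of inhibition normalized to DMSO and no-enzyme.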

[6] = Primary redox qHTS assay for identification of artifact compounds. (AID 1845223)
Procedure, shortened: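 Amplex Red (25 uM) and HRP (250 mU/mL) in HBSS, with compounds for 15 min, then 250 uM DTT for 30 min, room temperature, dark. Fluorescence 525/598 nm read; normalized to DMSO and 10 uM DA3003; Hill fit.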

Sequence of Phospholipid hydroperoxide glutathione peroxidase GPX4 (Homo sapiens) (P36969 whole entry, looked up): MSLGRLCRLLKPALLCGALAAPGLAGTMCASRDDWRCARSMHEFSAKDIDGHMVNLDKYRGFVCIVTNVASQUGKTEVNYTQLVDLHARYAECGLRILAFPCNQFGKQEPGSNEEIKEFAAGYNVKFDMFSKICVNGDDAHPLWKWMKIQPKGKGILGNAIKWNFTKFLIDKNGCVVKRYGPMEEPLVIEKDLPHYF
Sequence of Glutathione peroxidase 1 (Homo sapiens) (P07203 whole entry, looked up): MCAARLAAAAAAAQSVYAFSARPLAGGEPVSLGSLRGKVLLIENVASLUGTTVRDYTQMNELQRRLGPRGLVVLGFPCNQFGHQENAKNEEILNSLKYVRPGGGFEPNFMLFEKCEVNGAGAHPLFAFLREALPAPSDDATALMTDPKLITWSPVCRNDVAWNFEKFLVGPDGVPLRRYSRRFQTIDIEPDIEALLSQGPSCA

| Compound | Potency [1] | Potency [2] | Potency [3] | Potency [4] | Potency [5] | Potency [6] | activity change, negative = inhibition [3] | activity change, negative = thiol reactive [4] | activity, negative = inhibition [5] | redox activity (% of DA3003) [6] |
| --- | --- | --- | --- | --- | --- | --- | --- | --- | --- | --- |
| Cc1ccc(C)c(NC(=O)[C@@H]2CCCN2S(=O)(=O)c2cccc3cccnc23)c1 | inactive | inactive | inactive | inactive | inactive | inactive |  |  |  |  |
| O=C(Nc1cnc(Cl)nc1)c1ccc(F)c(F)c1 | inactive | inactive | inactive | inactive | inactive | inactive |  |  |  |  |
| Cc1ccc(NC(=O)N2CCN(c3nc(N)nc4sc(-c5cccnc5)nc34)CC2)cc1 | 14.3 µM (active) | 2.55 µM (active) | inactive | inactive | inactive | inactive |  |  |  |  |
| CC(C)c1ccc(NC(=O)c2cccs2)c(-c2nc3ccccc3[nH]c2=O)c1 | inactive | inactive | inactive | inactive | inactive | inactive |  |  |  |  |
| C/C(=C\CO[C@@H]1O[C@H](CO[C@H]2OC[C@](O)(CO)[C@H]2O)[C@@H](O)[C@H](O)[C@H]1O)C(C)(C)O | inactive | inactive | inactive | inactive | inactive | inactive |  |  |  |  |
| Cc1cc(C)nc(SCC(=O)Nc2ncc(Cc3cccc4ccccc34)s2)n1 | inactive | inactive | inactive | inactive | inactive | inactive |  |  |  |  |
| N[C@@H]1c2cccnc2[C@H](OC(=O)N2CCC(n3c(=O)[nH]c4ncccc43)CC2)CC[C@H]1c1cccc(F)c1F | inactive | inactive | inactive | inactive | inactive | inactive |  |  |  |  |
| COc1ccc(CN2CCN(CCCSc3cc(C(C)(C)C)c(O)c(C(C)(C)C)c3)CC2)c(OC)c1OC | inactive | inactive |  |  |  |  | 3.48% [at 11.6 µM] | 2.62% [at 11.5 µM] | 3.22% [at 11.6 µM] | 6.4% [at 11.5 µM] |
| CC(C)NCCCn1c(Sc2cc3c(cc2I)OCO3)nc2c(N)ncnc21 | inactive | inactive | inactive | inactive | inactive | inactive |  |  |  |  |
| COc1cccc(-c2cc(F)ccc2C2Cc3nc(N)nc(C)c3C(=O)N2)n1 (stereo unspecified) | inactive | inactive | inactive | inactive | inactive | inactive |  |  |  |  |
| COC(=O)c1ccnc(-c2cc(C(=O)Nc3ccc(C4(N)CC4)cc3)ccn2)c1 | inactive | inactive | inactive | inactive | inactive | inactive |  |  |  |  |
